# Measured values published in the supplement of paper PMC8728848.
# Many of the other results were omitted from the sample, so the strongest signals are more common in it than they were.
# What was measured:
# Assay in all cases: glycan array binding signal (z-score within array); higher = stronger binding
# Conditions in all cases: glycan notation: IUPAC condensed, linker removed
# [1] = biological target: GlcNAc(b1-3)[GlcNAc(b1-6)]GalNAc
# Procedure, shortened: (§1)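 Glycan array binding is given as a within-array Z-score, which can be read as non-binding when negative. The arrays, 3228 of them, came from the Consortium for Functional Glycomics database and were retained only where the protein sequence was available. Z-scores were averaged across arrays of the same protein sequence at different concentrations or buffers and across linkers.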
# [2] = biological target: GlcNAc(b1-6)Gal(b1-4)GlcNAc
# Procedure, shortened: as §1
# Kdn(a2-3)Gal(b1-3)GalNAc = biological target: Kdn(a2-3)Gal(b1-3)GalNAc
# Procedure, shortened: as §1
# Kdn(a2-3)Gal(b1-4)GlcNAc = biological target: Kdn(a2-3)Gal(b1-4)GlcNAc
# Procedure, shortened: as §1
# [3] = biological target: Man(a1-2)Man(a1-3)[Man(a1-6)]Man(a1-6)[Man(a1-2)Man(a1-3)]Man(b1-4)GlcNAc(b1-4)GlcNAc
# Procedure, shortened: as §1
# Neu5Ac(a2-3)Gal = biological target: Neu5Ac(a2-3)Gal
# Procedure, shortened: as §1
# [4] = biological target: Neu5Ac(a2-3)Gal(b1-3)GlcNAc(b1-2)Man(a1-3)[Neu5Ac(a2-3)Gal(b1-3)GlcNAc(b1-2)Man(a1-6)]Man(b1-4)GlcNAc(b1-4)GlcNAc
# Procedure, shortened: as §1
# [5] = biological target: Neu5Ac(a2-3)Gal(b1-3)GlcNAc(b1-3)Gal(b1-3)GlcNAc
# Procedure, shortened: as §1
# [6] = biological target: Neu5Ac(a2-3)Gal(b1-3)[Fuc(a1-4)]GlcNAc
# Procedure, shortened: as §1
# [7] = biological target: Neu5Ac(a2-3)Gal(b1-4)GlcNAc(b1-2)Man
# Procedure, shortened: as §1
# [8] = biological target: Neu5Ac(a2-3)Gal(b1-4)GlcNAc(b1-2)[Neu5Ac(a2-3)Gal(b1-4)GlcNAc(b1-4)]Man(a1-3)[GlcNAc(b1-4)][Neu5Ac(a2-3)Gal(b1-4)GlcNAc(b1-2)[Neu5Ac(a2-3)Gal(b1-4)GlcNAc(b1-6)]Man(a1-6)]Man(b1-4)GlcNAc(b1-4)GlcNAc
# Procedure, shortened: as §1
# [9] = biological target: Neu5Ac(a2-3)Gal(b1-4)GlcNAc(b1-3)Gal(b1-3)GlcNAc
# Procedure, shortened: as §1
# [10] = biological target: Neu5Ac(a2-3)Gal(b1-4)GlcNAc(b1-3)Gal(b1-4)GlcNAc
# Procedure, shortened: as §1
# [11] = biological target: Neu5Ac(a2-3)Gal(b1-4)GlcNAc(b1-3)Gal(b1-4)[Fuc(a1-3)]GlcNAc
# Procedure, shortened: as §1
# [12] = biological target: Neu5Ac(a2-3)Gal(b1-4)GlcNAc6S
# Procedure, shortened: as §1
# [13] = biological target: Neu5Ac(a2-3)Gal(b1-4)[Fuc(a1-3)]GlcNAc
# Procedure, shortened: as §1
# [14] = biological target: Neu5Ac(a2-3)GalNAc(b1-4)GlcNAc
# Procedure, shortened: as §1
# [15] = biological target: Neu5Ac(a2-6)Gal(b1-4)GlcNAc
# Procedure, shortened: as §1
# [16] = biological target: Neu5Ac(a2-6)Gal(b1-4)GlcNAc(b1-2)Man(a1-3)[Neu5Ac(a2-3)Gal(b1-4)GlcNAc(b1-2)Man(a1-6)]Man(b1-4)GlcNAc(b1-4)GlcNAc
# Procedure, shortened: as §1
# [17] = biological target: Neu5Ac(a2-6)Gal(b1-4)GlcNAc(b1-3)Gal(b1-3)GlcNAc
# Procedure, shortened: as §1
# [18] = biological target: Neu5Ac(a2-6)Gal(b1-4)GlcNAc(b1-3)Gal(b1-4)GlcNAc(b1-3)Gal(b1-4)GlcNAc(b1-2)Man(a1-3)[Neu5Ac(a2-6)Gal(b1-4)GlcNAc(b1-3)Gal(b1-4)GlcNAc(b1-3)Gal(b1-4)GlcNAc(b1-2)Man(a1-6)]GalNAc
# Procedure, shortened: as §1
# [19] = biological target: Neu5Ac(a2-6)GlcNAc(b1-4)GlcNAc(b1-4)GlcNAc
# Procedure, shortened: as §1
# Neu5Ac(a2-8)Neu5Ac = biological target: Neu5Ac(a2-8)Neu5Ac
# Procedure, shortened: as §1
# [20] = biological target: Neu5Ac(a2-8)Neu5Ac(a2-8)Neu5Ac
# Procedure, shortened: as §1
binder,measurement,setting,value
SAOUHSC 00176 (Staphylococcus aureus) (protein) MSKILKCITLAVVMLLIVTACGPNRSKEDIDKALNKDNSKDKPNQLTMWVDGDKQMAFYKKITDQYTKKTGIKVKLVNIGQNDQLENISLDAPAGKGPDIFFLAHDNTGSAYLQGLAAEIKLSKDELKGFNKQALKAMNYDNKQLALPAIVETTALFYNKKLVKNAPQTLEEVEANAAKLTDSKKKQYGMLFDAKNFYFNYPFLFGNDDYIFKKNGSEYDIHQLGLNSKHVVKNAERLQKWYDKGYLPKAATHDVMIGLFKEGKVGQFVTGPWNINEYQETFGKDLGVTTLPTDGGKPMKPFLGVRGWYLSEYSKHKYWAKDLMLYITSKDTLQKYTDEMSEITGRVDVKSSNPNLKVFEKQARHAEPMPNIPEMRQVWEPMGNASIFISNGKNPKQALDEATNDITQNIKILHPSQNDKKGD,glycan array binding signal (z-score),[1],-0.149
same,glycan array binding signal (z-score),[2],-0.124
same,glycan array binding signal (z-score),Kdn(a2-3)Gal(b1-3)GalNAc,-0.129
same,glycan array binding signal (z-score),Kdn(a2-3)Gal(b1-4)GlcNAc,-0.143
same,glycan array binding signal (z-score),[3],-0.172
same,glycan array binding signal (z-score),Neu5Ac(a2-3)Gal,-0.179
same,glycan array binding signal (z-score),[4],1.08
same,glycan array binding signal (z-score),[5],-0.055
same,glycan array binding signal (z-score),[6],-0.157
same,glycan array binding signal (z-score),[7],0.473
same,glycan array binding signal (z-score),[8],-0.073
same,glycan array binding signal (z-score),[9],-0.09
same,glycan array binding signal (z-score),[10],0.002
same,glycan array binding signal (z-score),[11],-0.015
same,glycan array binding signal (z-score),[12],-0.027
same,glycan array binding signal (z-score),[13],-0.132
same,glycan array binding signal (z-score),[14],-0.141
same,glycan array binding signal (z-score),[15],-0.148
same,glycan array binding signal (z-score),[16],-0.114
same,glycan array binding signal (z-score),[17],-0.079
same,glycan array binding signal (z-score),[18],0.358
same,glycan array binding signal (z-score),[19],2.56
same,glycan array binding signal (z-score),Neu5Ac(a2-8)Neu5Ac,-0.022
same,glycan array binding signal (z-score),[20],-0.055
